# The campaign covered roughly 360,000 compounds. About 750 (0.21%) were called active. Roughly 2% stayed inconclusive and do not appear here. The entries come from a sample that favours actives as a whole. A number with no mark means an inactive call. The call rests on the fitted dose curve; in most records, active means well fitted falling curve with a large enough effect; inconclusive means small, poorly fitted or top-dose-only effect; inactive means no such curve, though single readings can be large or run the other way.
# Experiment: qHTS Assay for Inhibitors of the HIV-1 protein Vpr; further: nearly all actives have a fitted effect of over 50% in size
# Settings: S. pombe RE007 Vpr strain, BacTiter-Glo ATP luminescence, 24 h; series mostly up to 92.2 µM; activity change, negative = less growth: at the top concentration
# Text: Human immunodeficiency virus type 1 (HIV-1), the causative agent of AIDS, contains a protein called viral protein R (Vpr) that plays an important role in the viral life cycle and the pathogenesis of HIV-1.
# These Vpr specific activities include cytoplasmic-nuclear shuttling, induction of cell cycle G2 arrest and cell killing. The cytoplasmic-nuclear shuttling is believed to participate in nuclear transport of the proviral integration complex (PIC). The cell cycle G2 arrest induced by Vpr is thought to suppress human immune functions by preventing T cell clonal expansion and to provide an optimized cellular environment for maximal levels of viral replication. In addition, Vpr induces apoptosis, which may contribute to the depletion of CD4 T cells in HIV-infected patients. Since the Vpr-specific activities have been linked to such clinical manifestation of AIDS as activation of viral replication, suppression of host immune responses and depletion of CD4+ T-lymphocytes, identification of new molecular probes that can inhibit the Vpr activities could potentially provide a new approach to reduce Vpr-mediated detrimental effects in HIV-infected patients, and thus prolong patient's lives. Currently, there are no anti-Vpr drugs.
# A fission yeast (Schizosaccharomyces pombe) model system for the Vpr studies has been developed which measures HIV-1 Vpr-induced cell death. This assay will be used for to screen the NIH Molecular Libraries Small Molecule Repository (MLSMR) identify small molecule HIV-1 Vpr inhibitors.
# NIH Chemical Genomics Center [NCGC]
# NIH Molecular Libraries Probe Centers Network [MLPCN]
# Assay Submitter (PI): Richard Zhao, University of Maryland
# The fission yeast RE007 strain was used, which carries a single integrated copy of HIV-1 vpr gene in the yeast chromosome. The starting culture was frozen stock 100ul of yeast RE007 in 150ml of *PMG+AL medium, Incubation in 30 degree plus 99% humidity for 18 hours. Next day dispensed 2.5ul of PMG+AL medium in each well to 1536 well white solid plate, then 23nL compound were delivered to each well using a pin tool. Check OD for overnight culture and add cell density at 0.01 for each well, incubation in 30 degree plus 99% humidity for 24 hours. After add 5 ul of *BacTiter/Glo detect reagent to each well at room temperature for 5 minutes then to red out results with Viewlux CCD camera.
# On the % scale 0 is the no-effect control and ±100 the full control effect.
Compound,"activity change, negative = less growth",Potency
COc1ccc(N2C(=O)C(CC(=O)Nc3ccccc3)N(Cc3ccc(OC)c(OC)c3)C2=O)cc1 (stereo unspecified),6.5%,
CCOc1ccc2[nH]c3nc(SCC(=O)NC4CCCC4)nnc3c2c1,5.5%,
C=CCOc1ccc(/C=C/C(=O)OCC(=O)NC2CCCCCC2)cc1,-3.31%,
CCCCCCCCc1c(O)nc(-n2[nH]c(C)c(CCO)c2=O)[nH]c1=O,1.19%,
CCOc1ccc(-c2ccc(SCC(=O)N3CCOCC3)nn2)cc1,1.07%,
CCOC(=O)N1CCN(S(=O)(=O)c2cc(Br)cc3c2N(C(=O)C2CC2)CC3)CC1,-1.69%,
CCC1=C(OC(=O)N(CC)CC)N2C(=O)OC(=NCCc3c[nH]c4ccccc34)[C@]2(C)[C@H]2C1=CC[C@H]1C(=O)N(CC)C(=O)[C@H]12,5.02%,
COc1ccc(-c2ccc3c(c2)[C@@H]2C[C@H](N(C)S(=O)(=O)c4ccccc4)[C@H]([C@H](C)O)C(=O)N2CC3)cc1,0.603%,
CC(NC(=O)COC(=O)c1ccc(Cl)cc1O)c1ccc(F)cc1 (stereo unspecified),14.6%,
CC(=O)NC(CC(=O)Nc1cccc(S(=O)(=O)N2CCCC2)c1)c1ccccc1 (stereo unspecified),1.4%,
Cc1cccc(C(=O)Nc2ccccc2-c2nnn(CC(=O)Nc3ccc4c(c3)OCCO4)n2)c1,-8.57%,
O=[N+]([O-])c1ccc(C=Nc2ccc(Cl)cc2Cl)s1,,3.16 µM (active)
COc1ccc(C(=O)Nc2ccccc2C(=O)N/N=C/c2ccccc2OC)cc1,,35.5 µM (active)
CCC(Oc1ccccc1C)C(=O)Nc1ccc(S(=O)(=O)Nc2cc(C)on2)cc1 (stereo unspecified),-2.84%,
COc1ccc(N=Nc2c(-c3ccc(OC)cc3)[nH]oc2=O)cc1,-3.2%,
O=C(NCC1CCCCC1)c1cc(S(=O)(=O)N2CCCCC2)ccc1N1CCOCC1,-20.1%,
CC1(C(=O)Nc2ccc3c(c2)OCCO3)CSCC(=O)N1CCOc1ccccc1 (stereo unspecified),-4.71%,
O=C(Nc1ccccc1F)c1ccc(Cn2cc(Br)cn2)cc1,4.37%,

Compound,"activity change, negative = less growth",Potency
C[C@H](NC(=O)c1ccccc1Cl)C(=O)OCC(=O)N1CCN(c2ccccc2)CC1,-11.8%,
CC1(C(=O)NS(=O)(=O)c2ccc3ccccc3c2)CCN1C(=O)C1(c2ccc(Cl)cc2)CCC1 (stereo unspecified),11.9%,
CC1CCN(C(NC(=O)c2ccco2)C(=O)c2ccccc2)CC1 (stereo unspecified),9.19%,
Cc1ccc2nc(SC(C)C(=O)NCc3ccco3)[nH]c2c1 (stereo unspecified),3.44%,
C[C@H](CO)N1C[C@H](C)[C@@H](CN(C)Cc2ccc3c(c2)OCO3)OCc2cnnn2CCCC1=O,3.04%,
COc1ccc(N2C(=O)CC(N3CCC(C(N)=O)CC3)C2=O)cc1 (stereo unspecified),,25.1 µM (active)
COc1ccc(C(O)C(O)(C(=O)OC(C)C)c2ccc(C)cc2)cc1 (stereo unspecified),2.24%,
O=C(NC1CCCC1)C(c1c(F)cccc1Cl)N(C(=O)c1csnn1)C1CC1 (stereo unspecified),5.17%,
Cc1nonc1C(=O)N/N=C/c1ccc(O)cc1,,25.1 µM (active)
CCOc1ncccc1C(=O)Nc1ccc2c(c1)OCCO2,0.0868%,
COc1cccc(C(=O)N/N=C(\C)c2cccc(NC(=O)c3ccc(F)cc3)c2)c1OC,4.97%,
Cc1ccc(S(=O)(=O)NCC(=O)N(CC(=O)NC(C)(C)C)Cc2cccs2)cc1,4.4%,
CC1(C)Cc2c(sc(NC(=O)C(=O)N3CCOCC3)c2C#N)CO1,-3.12%,
O=C(NC1=CC(=O)c2ccccc2C1=O)c1ccccc1,,12.6 µM (active)
Clc1ccc(-c2nc3ccccn3c2CN2CCSCC2)cc1,-29.7%,
O=C(CC1OC(=O)c2ccccc21)NC1CCCCC1 (stereo unspecified),-24.1%,
O=c1[nH][nH]c2c1[C@H](c1ccc(Cl)cc1)O[C@H](CCc1ccccc1)C2,-16.7%,
CCCCn1c(N)c(N(CCC(C)C)C(=O)COC(=O)c2ccc(CC)cc2)c(=O)[nH]c1=O,27.2%,
